PubChem BioAssay (NCI)
About 83,000 compounds went through this panel and 20% of them were active in at least one assay; those are over-represented in the sample as a whole.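 Plates (96-well) were seeded with cells, treated with compound at one concentration, and incubated for 48 hours before percent growth was determined.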 Activity calls are given as the source filed them. Rule for the calls: active = growth percent below 10; inactive = the rest.

test system: MDA-MB-231 breast; assay: NCI-60 one-dose screen, 48 h (100 = growth as untreated, 0 = no growth, -100 = all killed); conditions: 10 µM unless noted

**Q.** Which growth does the source give for `COc1cc2nc(Cl)nc(Nc3cccc(C4=Nc5c(N)nc(N)nc5NC(c5ccccc5)C4)c3)c2cc1OC` (configuration not stated) here?
**A.** 90.4% (inactive)

**Q.** For `C#C[C@]1(O)CC[C@H]2[C@@H]3CC=C4c5sc(-c6ccc7c(c6)OCO7)nc5CC[C@]4(C)[C@H]3CC[C@@]21C`, which growth is on record?
**A.** 51.8% (inactive)

**Q.** For `CCO/C=N/C1=C(C#N)C(c2ccc(F)cc2)c2sc3c(C)cccc3c2O1` (configuration not stated), which growth is on record?
**A.** 17.8% (inactive)

**Q.** Which growth does the source give for `COc1ccc(/C=C(\C#N)C(=O)N2c3ccccc3Sc3ccc(SC)cc32)cc1F` here?
**A.** 84.7% (inactive)

**Q.** How did the growth turn out when `NC(N)=Nc1ccc(Oc2cccc(Nc3ccc(Cl)c(C(F)(F)F)c3)c2)cc1` was run?
**A.** 6.88% (active)

**Q.** For `COc1ccccc1-n1cc(C#N)c(N)c1C(=O)c1ccc(Br)cc1`, which growth is on record?
**A.** 79.8% (inactive)

**Q.** How did the growth turn out when `Cc1cccc(/C=C/C(=O)Nc2ncc(Cc3cccc(C)c3)s2)c1` was run?
**A.** 38.8% (inactive)

**Q.** How did the growth turn out when `C=C(C=O)[C@@H]1CC[C@]2(C)[C@H](CC=C3[C@H]4[C@@H](C)[C@H](C)CC[C@]4(C(=O)OC)CC[C@]32C)[C@@]1(C)CCC#N` was run?
**A.** -21.9% (active)

**Q.** `NC(N)=Nc1ccc(Oc2cccc(Nc3ccc(Br)c(C(F)(F)F)c3)c2)cc1` was tested. Which growth did it give?
**A.** -7.69% (active)

**Q.** Which growth does the source give for `Nc1nc(N)c2c(n1)NC(c1ccc(C(F)(F)F)cc1)CC(c1ccc(Nc3nc(NCCO)nc(N4CCOCC4)n3)cc1)=N2` (configuration not stated) here?
**A.** 80.8% (inactive)

**Q.** Which growth does the source give for `COc1ccccc1-n1cc(C#N)c(N)c1C(=O)c1ccc(C)cc1` here?
**A.** 90.9% (inactive)

**Q.** For `O=C(CCn1c[n+](CC(=O)c2ccc(F)cc2)c2ccccc21)Nc1cccc2cccnc12`, which growth is on record?
**A.** 57.4% (inactive)
